Data as given in the supplement of paper PMC9433436.
± gives the standard deviation of the averaged measurements. In all, about 4,100 sequences were measured (“relative kcat/Km (krel) vs genomic leader AAAGAU”: median about 1.7, highest 2% from about 6.5 on). What follows is part of a selection rich in the highest values, with near analogues and random picks from the rest.

Biological target: T1, E. coli RNase P holoenzyme (M1 P RNA + rnpA protein) (UniProt P0A7Y8)
T1 sequence: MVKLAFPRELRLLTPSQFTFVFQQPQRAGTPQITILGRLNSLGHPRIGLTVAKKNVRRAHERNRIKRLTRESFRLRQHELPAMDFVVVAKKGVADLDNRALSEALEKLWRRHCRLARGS
Test: relative kcat/Km (krel) vs genomic leader AAAGAU (relative (reference leader = 1)); higher = faster RNase P cleavage
Protocol: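 HTS-Kin: a pool of ptRNA-Met (21C construct) with all 4096 combinations of 5' leader nucleotides N(-6) to N(-1) was processed in vitro by E. coli RNase P (P RNA + rnpA/C5 protein) under multiple-turnover conditions at 37 C, pH 8, 17.5 mM MgCl2. Residual substrate was Illumina-sequenced at several fractions reacted, and relative kcat/Km (krel) was computed by internal competition kinetics, calibrated to the genomic leader (AAAGAU = 1). The listed hexamer is the varied N(-6)..N(-1) leader (DNA letters), and it sits between a fixed 5' stem-loop flank (GCAUGCACGAAAGUGCGUGCUAUGAA) and the mature tRNA-Met starting GGCUACGUAGCUCAGUUGG. Two technical replicates are averaged.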

[1] = fraction of substrate reacted: ~9-10% (9.79% repeat 1, 9.1% repeat 2)
[2] = fraction of substrate reacted: ~13-16% (15.68% repeat 1, 13.17% repeat 2)
[3] = fraction of substrate reacted: ~26-29% (28.66% repeat 1, 26.4% repeat 2)

| Sequence | relative kcat/Km [1] | relative kcat/Km [2] | relative kcat/Km [3] |
| --- | --- | --- | --- |
| CAATAT | 3.27 ± 0.33 | 4.46 ± 0.96 | 6.37 ± 3 |
| GTGTAC | 1.78 ± 0.16 | 2.012 ± 0.0038 | 3.45 ± 1 |
| GGGTGC | 0.876 ± 0.24 | 0.837 ± 0.025 | 1.04 ± 0.35 |
| CTTAAG | 1.2 ± 0.59 | 1.63 ± 0.79 | 2.28 ± 0.23 |
| CATTTC | 2.59 ± 0.64 | 2.31 ± 0.88 | 4.06 ± 1.9 |
| TTCACG | 2.05 ± 1.9 | 2.41 ± 0.2 | 4.56 ± 1.4 |
| TTCGGA | – | – | 1.79 ± 1 |
| TGACAC | 3.63 ± 1.5 | 4.21 ± 0.43 | 5.94 ± 2.2 |
| CCCTGT | – | – | 1.59 ± 0.87 |
| TTAGAA | 2.72 ± 1.5 | 2.61 ± 0.03 | 3.57 ± 1.4 |
| CTCCTC | 3 ± 1.3 | 3.49 ± 0.19 | 4.95 ± 1.7 |
| CGCCAA | 2.95 ± 0.91 | 3.15 ± 0.75 | 5.09 ± 1.8 |
| GGCACA | 1.43 ± 0.55 | 1.26 ± 0.95 | 2.08 ± 0.64 |
| CTCTGT | 0.825 ± 0.31 | 1.81 ± 1.4 | 2.05 ± 1.6 |
| CACAAC | 3.95 ± 1.3 | 4.05 ± 0.63 | 6.36 ± 2.1 |
| CTATGT | 0.766 ± 0.47 | 1.38 ± 0.98 | – |
| GGGACA | 1.4 ± 1.2 | 0.801 ± 0.45 | 1.2 ± 0.15 |
| GTCTCT | 4.15 ± 1.8 | 5.51 ± 0.37 | 7.16 ± 1.8 |
| TTCACC | 3.91 ± 1.2 | 5.63 ± 0.6 | 8.13 ± 3 |
| TCCATA | 4.06 ± 1.5 | 4.66 ± 0.32 | 6.71 ± 2.6 |
| TACTTA | 3.1 ± 0.66 | 4.1 ± 0.88 | 5.63 ± 2.6 |
| CATTTG | – | – | 1.49 ± 0.39 |
| CTAGTA | 1.32 ± 0.52 | 0.841 ± 0.56 | 1.69 ± 0.87 |
| GGCGGT | – | – | 1.38 ± 0.92 |
| ATCAAA | 3.96 ± 1.9 | 5.34 ± 0.78 | 7.44 ± 3.2 |
| CCCCGC | 2.14 ± 1.4 | 2.8 ± 0.83 | 4.54 ± 1.6 |

| Sequence | relative kcat/Km [1] | relative kcat/Km [2] | relative kcat/Km [3] |
| --- | --- | --- | --- |
| ACGCAC | 1.83 ± 0.3 | 2.12 ± 0.95 | 3.59 ± 1.2 |
| GGAGCC | 1.22 ± 0.046 | 0.902 ± 0.094 | 1.3 ± 0.38 |
| ATTCTA | 2.57 ± 2.1 | 2.17 ± 0.23 | 2.44 ± 0.73 |
| GGTAGG | – | – | 1.74 ± 0.56 |
| CGCGGA | 1.5 ± 1.2 | 1.39 ± 0.29 | 1.41 ± 0.58 |
| ATATAT | 3 ± 0.9 | 4.49 ± 0.51 | 6.84 ± 3.3 |
| TGCTTT | 2.25 ± 0.41 | 2.232 ± 0.0079 | 3.45 ± 1.3 |
| GATCAC | 2.93 ± 0.77 | 4.27 ± 1.3 | 5.26 ± 2.1 |
| ATCTAG | 2.49 ± 0.96 | 3.16 ± 1 | 5.72 ± 2.4 |
| TATTGT | 0.735 ± 0.4 | – | – |
| GGACAA | 0.879 ± 0.43 | 1.34 ± 0.47 | 2.59 ± 0.96 |
| TTGCCG | – | – | 0.519 ± 0.071 |
| CCGGTA | 1.49 ± 0.78 | 1.25 ± 0.69 | – |
| GACCAA | 1.8 ± 0.3 | 3.47 ± 1.1 | 4.86 ± 1.5 |
| CGCATG | – | – | 1.43 ± 0.34 |
| CAGTCA | 1.56 ± 0.78 | 1.64 ± 1.4 | 2.56 ± 1.5 |
| CAGCTT | 2.22 ± 1.1 | 1.55 ± 0.38 | 2.33 ± 0.38 |
| ATGAAG | 0.588 ± 0.19 | 0.919 ± 0.16 | 1.85 ± 0.42 |
| GACGGA | – | 1.21 ± 1.1 | 0.922 ± 0.64 |
| CTCAAC | 3.75 ± 0.14 | 5.06 ± 1.2 | 7.63 ± 3.4 |
| CGCTAT | 3.49 ± 0.87 | 4.44 ± 1.6 | 5.95 ± 2.4 |
| CGGACC | 0.889 ± 0.39 | 0.714 ± 0.41 | 0.577 ± 0.38 |
| TTCACA | 4.51 ± 1.9 | 5.55 ± 0.86 | 7.72 ± 3.1 |
| GACAAT | 3.33 ± 1.5 | 3.55 ± 1.1 | 5.83 ± 2.4 |
| CTCTAT | 4.59 ± 0.51 | 6.38 ± 1.7 | 9.17 ± 4 |
